Experimental data: PubChem BioAssay AID485270 (The Scripps Research Institute Molecular Screening Center, 2010)
In all, about 330,000 compounds went through this assay and about 5,800 (1.8%) were called active. For the sample, actives were picked, then their nearest neighbours and some compounds at random. Values without a mark were called inactive. Rule as the data show it: active = inhibition mostly above about 38% (no sharp cut-off); inactive = mostly below about 40%.

What follows are molecules tested against Orexin/Hypocretin receptor type 1 (Homo sapiens) (UniProt O43613) (assay: blocks the human orexin 1 receptor (AID 485270;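 also: 0% = agonist challenge alone and 100% = reference antagonist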)). Details: OX1R-expressing cells, FRET antagonist read-out; at 6.6 µM; active compounds read high.
Orexin/Hypocretin receptor type 1 (Homo sapiens), sequence (O43613 whole entry, looked up): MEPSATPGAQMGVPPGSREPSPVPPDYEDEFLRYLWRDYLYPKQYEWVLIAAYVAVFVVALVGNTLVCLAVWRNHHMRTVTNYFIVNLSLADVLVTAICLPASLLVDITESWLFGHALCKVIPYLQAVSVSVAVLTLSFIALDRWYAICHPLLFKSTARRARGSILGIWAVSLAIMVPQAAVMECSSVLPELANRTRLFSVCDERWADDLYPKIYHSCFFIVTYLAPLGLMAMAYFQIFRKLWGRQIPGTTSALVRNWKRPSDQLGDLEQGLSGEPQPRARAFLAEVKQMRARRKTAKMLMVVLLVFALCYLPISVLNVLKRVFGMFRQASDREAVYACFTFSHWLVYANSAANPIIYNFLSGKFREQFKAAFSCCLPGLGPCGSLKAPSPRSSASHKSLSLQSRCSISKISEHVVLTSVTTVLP

With `COc1ccc(C)cc1-n1nnnc1SCc1nc2ccccc2c(=O)[nH]1` as the molecule, how does the inhibition read?
The inhibition was 35.5%.

Which inhibition does the source give for `COC(=O)COc1cccc2c(=O)n(CC(=O)NCCc3ccc(OC)c(OC)c3)ccc12` here?
The inhibition was 1.07%.

With `O=C(Nc1nnc(-c2ccccc2)o1)c1cccc(S(=O)(=O)N2CCOCC2)c1` as the molecule, how does the inhibition read?
The inhibition was 13.1%.

How did the inhibition turn out when `Cc1ccc(C)c(N2CCN(S(=O)(=O)c3c(C)[nH]c(C)c3C(=O)N3CCCC3)CC2)c1` was run?
Its inhibition is 5.67%.

For `O=C(Cc1ccc2c(c1)CCCC2)Nc1ccccc1Cl`, which inhibition is on record?
The inhibition was 6.59%.

How did the inhibition turn out when `COc1ccc(C(=O)NC2CCCc3c2cnn3-c2cccc(C)c2C)c(OC)n1` (stereo not drawn) was run?
The inhibition was 38.4%.

Which inhibition does the source give for `C[C@@H]1CN([C@H](C)CO)C(=O)c2cc(NC(=O)NC3CCCCC3)ccc2O[C@H]1CN(C)S(C)(=O)=O` here?
The inhibition was 0.78%.

`O=C(Nc1ncc([N+](=O)[O-])s1)C1COc2ccccc2O1` (stereo not drawn) was tested. Which inhibition did it give?
The inhibition was 57.4% (active).

`Cc1cccc(N(CC(=O)N=Nc2c(O)[nH]c3ccccc23)S(C)(=O)=O)c1C` was tested. Which inhibition did it give?
The inhibition was 5.48%.

How did the inhibition turn out when `Cc1c(/C=N/N2C(=O)C3C4C=CC(C4)C3C2=O)c2ccccc2n1C` (stereo not drawn) was run?
The inhibition was 1.17%.

`C[C@]12c3[nH]c4ccc(Cl)cc4c3CCN1C(=O)[C@@H](CC(=O)NCCCn1ccnc1)C[C@@H]2C(=O)N1CCOCC1` was tested. Which inhibition did it give?
The inhibition was 14.5%.

With `CC1CCCCC1NC(=O)COc1ccc(C#N)cc1` (stereo not drawn) as the molecule, how does the inhibition read?
Its inhibition is 1.71%.

For `COc1ccc(OC)c2sc(NC(=O)C3COc4ccccc4O3)nc12` (stereo not drawn), which inhibition is on record?
The inhibition was 14.5%.

Which inhibition does the source give for `Cc1cc(C(=O)O)ccc1[N+](=O)[O-]` here?
Its inhibition is 1.62%.

`C=CC1=C(C(=O)O)N2C(=O)[C@@H](NC(=O)/C(=N\OCC(=O)O)c3csc(N)n3)[C@H]2SC1` was tested. Which inhibition did it give?
Its inhibition is 9.76%.

`C=CCSc1nnc(NC(=O)c2ccc(NC(C)=O)cc2)s1` was tested. Which inhibition did it give?
Its inhibition is 5.19%.

Which inhibition does the source give for `Cc1ccc(S(=O)(=O)N2[C@@H](c3ccc(Br)cc3)C(C(=O)O)=C[C@H]2CC2CCCC2)cc1` here?
The inhibition was 31.2%.

For `Cc1ccc(NC(=O)CSc2nnc(-c3cnccn3)n2Cc2ccco2)cc1C`, which inhibition is on record?
Its inhibition is 18.9%.

Which inhibition does the source give for `O=C(CSc1ncnc2sccc12)NC1CCS(=O)(=O)C1` (stereo not drawn) here?
The inhibition was 4.8%.

With `O=C(CSc1nnc(-c2ccncc2)o1)Nc1cccc(Cl)c1` as the molecule, how does the inhibition read?
The inhibition was 4.25%.

Which inhibition does the source give for `O=c1[nH]c(=O)c2nc3ccccc3nc2[nH]1` here?
Its inhibition is 53.3% (active).

`O=C1CSc2ccc(C(=O)NCc3ccccn3)cc2N1` was tested. Which inhibition did it give?
The inhibition was 3.47%.

How did the inhibition turn out when `CC1CCN(c2oc(-c3ccccc3F)nc2C#N)CC1` was run?
Its inhibition is 9.88%.

Which inhibition does the source give for `CNc1ccc(NC(C)=O)cc1[N+](=O)[O-]` here?
The inhibition was 59.9% (active).

`COC(=O)c1ccc(/C=C/c2c(-c3ccc(OC)cc3)sc3ccccc23)cc1` was tested. Which inhibition did it give?
The inhibition was 5.48%.

For `COc1ccc(C(=O)NC2CC(C)(C)Cc3c2cnn3-c2ccccc2C)o1` (stereo not drawn), which inhibition is on record?
The inhibition was 71.7% (active).

Which inhibition does the source give for `CN1CCN(CC(=O)Nc2cccc([N+](=O)[O-])c2)CC1` here?
The inhibition was 28%.

With `Cn1nnnc1SCC(=O)Nc1nc2ccccc2s1` as the molecule, how does the inhibition read?
Its inhibition is 14.3%.

With `COc1cccc(/C=C2\C=C(c3ccc(C)cc3)OC2=O)c1OC(C)=O` as the molecule, how does the inhibition read?
Its inhibition is -6.31%.

`COc1ccccc1NC(=O)C1CCCN1S(=O)(=O)c1ccc(Cl)cc1` (stereo not drawn) was tested. Which inhibition did it give?
Its inhibition is 62.4% (active).

How did the inhibition turn out when `Cn1c(N)c(C(=O)COC(=O)c2cccc(S(=O)(=O)N3CCOCC3)c2)c(=O)n(C)c1=O` was run?
Its inhibition is 13.1%.

`CC[C@@H](C)[C@@H]1CN([C@@H](C)CN2CCC[C@H]2CN2C(N)=NC[C@H]2C(C)C)C(=N)N1CCc1ccc(Cl)c(Cl)c1` was tested. Which inhibition did it give?
The inhibition was -3.86%.

Which inhibition does the source give for `C#CCOCCOCCOCCNc1nc(N2CCN(C(=O)[C@H](CO)n3cc([C@@H](N)C(C)C)nn3)CC2)nc(N2CCN(C(=O)[C@H](CCC(=O)O)n3cc([C@@H](N)[C@H](C)CC)nn3)CC2)n1` here?
The inhibition was 3.25%.

For `O=C(Nc1ccc(Br)cn1)c1ccc([N+](=O)[O-])cc1Cl`, which inhibition is on record?
The inhibition was 13.9%.

How did the inhibition turn out when `O=C(COC(=O)c1ccc([N+](=O)[O-])o1)NC12CC3CC(CC(C3)C1)C2` was run?
Its inhibition is 23.2%.

With `COc1cccc(/C=N/NC(=O)c2[nH]nc3c2CCc2ccccc2-3)c1O` as the molecule, how does the inhibition read?
The inhibition was 75.7% (active).

How did the inhibition turn out when `Cc1n[nH]c(=O)c2c(NC(=O)CSc3cc(Cl)ccc3Cl)oc(C)c12` was run?
Its inhibition is 15.7%.

How did the inhibition turn out when `CC(=NNC(=O)c1ccc2nc[nH]c2c1)c1ccc(Br)cc1` was run?
The inhibition was 4.88%.

How did the inhibition turn out when `CCn1c(O)c(N=NC(=O)c2cccc(S(=O)(=O)N3CCCCC3)c2)c2ccccc21` was run?
The inhibition was 11%.

`CCNC(=O)CSc1nc(-c2ccccc2)cs1` was tested. Which inhibition did it give?
Its inhibition is 16.1%.

For `CN(C)C(=O)c1coc2nc3ccccc3nc12`, which inhibition is on record?
Its inhibition is 7.78%.

With `O=C1CC2(CCCC2)C(=O)N1CN1CCN(S(=O)(=O)c2ccc(F)cc2F)CC1` as the molecule, how does the inhibition read?
The inhibition was 6.49%.

`O=C(C1CCCN(S(=O)(=O)c2ccccc2)C1)N1CCN(c2ccc(F)cc2)CC1` (stereo not drawn) was tested. Which inhibition did it give?
Its inhibition is 13.8%.

`Cc1ccc2c(c1)c1ncn(CCC3=CCCCC3)c(=O)c1n2C` was tested. Which inhibition did it give?
Its inhibition is 18.4%.

How did the inhibition turn out when `CN(CC(=O)Nc1cccc2c1CCCC2)S(=O)(=O)c1ccc(Cl)cc1` was run?
The inhibition was 3.84%.

For `Cc1ccc(CNC(=O)COC(=O)C2CCC2)cc1`, which inhibition is on record?
The inhibition was 8.9%.

`COc1ccc(C(=O)OCC(=O)c2ccc(C)c(S(=O)(=O)N3CCOCC3)c2)cc1OC` was tested. Which inhibition did it give?
Its inhibition is 27.8%.

Which inhibition does the source give for `Oc1ccc(N=Cc2c(O)ccc3ccccc23)cc1` here?
The inhibition was 54.4% (active).

`C#CCOCCOCCOCCNc1nc(N2CCN(C(=O)C([C@@H](C)O)n3cc([C@@H](N)CCCCN)nn3)CC2)nc(N2CCN(C(=O)[C@H](CCCCN)n3cc(CN)nn3)CC2)n1` (stereo partly drawn) was tested. Which inhibition did it give?
Its inhibition is 6.34%.

How did the inhibition turn out when `Cc1cc(C)cc(NC(=O)CSCc2cnn(-c3ccccc3)c2-n2cccc2)c1` was run?
The inhibition was 68.1%.

Which inhibition does the source give for `O=C(CN1CCCC1)N1CCN(c2ccccc2)CC1` here?
The inhibition was 3.2%.

`COc1ccc2sc(-c3ccc(S(C)(=O)=O)cc3)c(C#Cc3cncn3C)c2c1` was tested. Which inhibition did it give?
Its inhibition is 6.52%.

How did the inhibition turn out when `C=CCNC(=O)c1ccc2c3n(nc2c1)-c1ccc(C)cc1CO3` was run?
The inhibition was 75% (active).

For `Cc1noc(C)c1C(=O)OC(C)C(=O)Nc1ccc2c(c1)OCO2` (stereo not drawn), which inhibition is on record?
Its inhibition is 6.68%.

For `COc1ccc(CNC(=O)c2cc3c(=O)n4ccccc4nc3n(CC3CCCO3)c2=N)cc1` (stereo not drawn), which inhibition is on record?
Its inhibition is 54.9% (active).

For `Cc1cc(NC(=O)CSCC(=O)NC(C)c2ccccc2)no1` (stereo not drawn), which inhibition is on record?
The inhibition was -1.97%.

For `CN(C)C(=O)CCc1ccc2c3c([nH]c2c1)[C@]1(C)[C@@H](C(=O)N2CCOCC2)C[C@H](CC(=O)NCCc2ccccn2)C(=O)N1CC3`, which inhibition is on record?
The inhibition was 8.14%.

With `Cc1cccc(NC(=O)C2CCCN(C(=O)Nc3ccc(F)cc3)C2)c1C` (stereo not drawn) as the molecule, how does the inhibition read?
Its inhibition is 21.2%.

With `COCCn1c(C)cc(C(=O)CSc2nc3ccccc3c(=O)n2C(C)COC)c1C` (stereo not drawn) as the molecule, how does the inhibition read?
The inhibition was 9.56%.

Which inhibition does the source give for `COc1ccc(C)cc1S(=O)(=O)N1CCN(S(=O)(=O)c2cc(C(=O)O)ccc2C)CC1` here?
Its inhibition is 26.6%.

How did the inhibition turn out when `CC[C@]1(C(=O)OC)[C@H]2C(=O)N(Cc3ccccc3)C(=O)[C@H]2[C@H]2CN=C(SCc3ccccc3)N21` was run?
Its inhibition is 9.69%.

`Cc1ccc(C(=O)c2c(NC(=O)c3ccccc3)sc(C)c2C)cc1` was tested. Which inhibition did it give?
The inhibition was 21.9%.

`Cn1nnnc1SCC(=O)Nc1cccc(S(=O)(=O)N2CCCCC2)c1` was tested. Which inhibition did it give?
Its inhibition is 12%.

`Cc1cccc(NC(=O)c2ccc3c(=O)n(CC4CCCO4)c(=S)[nH]c3c2)c1` (stereo not drawn) was tested. Which inhibition did it give?
The inhibition was 17.1%.

With `COc1ccc(CNC(=O)COC(=O)c2sccc2C)cc1OC` as the molecule, how does the inhibition read?
The inhibition was 3.49%.

`CC(=O)N1CCN(C(=O)c2cccc(S(=O)(=O)Nc3ccc(C)cc3)c2)CC1` was tested. Which inhibition did it give?
The inhibition was -3.44%.

For `COc1cc(C(=O)NCC(=O)N2CC=C(c3ccccc3)CC2)cc(OC)c1OC`, which inhibition is on record?
The inhibition was 13.7%.

Which inhibition does the source give for `Cc1c(NC(=O)C(C)OC(=O)c2ccccc2O)c(=O)n(-c2ccccc2)n1C` (stereo not drawn) here?
Its inhibition is 5.32%.

`O=C1CCC/C=C\C[C@@H](CC(=O)N(CCO)Cc2ccccc2)C(=O)NCCO1` was tested. Which inhibition did it give?
The inhibition was 3.3%.

Which inhibition does the source give for `CCOc1ccc(CCNC(=O)C(CC)n2nc(C)n3c(cc4sccc43)c2=O)cc1OCC` (stereo not drawn) here?
The inhibition was 92.1% (active).

For `COc1ccccc1NC(=O)CN(c1ccccc1OC)S(=O)(=O)c1ccccc1`, which inhibition is on record?
The inhibition was 75.8% (active).

With `C=CCSc1nsc(NC(=O)Nc2cccc(C(C)=O)c2)n1` as the molecule, how does the inhibition read?
Its inhibition is 58.4% (active).

Which inhibition does the source give for `COc1ccc(-c2csc3nc(-c4ccccc4F)oc(=O)c23)cc1OC` here?
The inhibition was 46.9% (active).

How did the inhibition turn out when `CCc1nnc(NC(=O)CSCc2cc(=O)n3cc(C)sc3n2)s1` was run?
Its inhibition is 8.1%.

With `C=CC[C@@H](CC(=O)N[C@H](CO)Cc1ccccc1)C(=O)N[C@@H](COC(=O)[C@@H](CC=C)Cc1ccc(F)cc1)Cc1c[nH]c2ccccc12` as the molecule, how does the inhibition read?
Its inhibition is 5.38%.

With `O=C(Cn1cnc2c(OCc3ccccc3)ncnc21)NCCCn1ccnc1` as the molecule, how does the inhibition read?
The inhibition was -0.28%.

How did the inhibition turn out when `COC(=O)c1ccc(/C=N/NC(=O)C(=O)N2CCCCCC2)cc1` was run?
Its inhibition is 44.8%.

Which inhibition does the source give for `NS(=O)(=O)c1ccc(CCNC(=O)c2ccc(Cl)cc2[N+](=O)[O-])cc1` here?
Its inhibition is 26.8%.

For `CCc1ccc(CN(C)C(=O)CCc2nnc(-c3ccc(-c4ccccc4)cc3)o2)nc1`, which inhibition is on record?
Its inhibition is 3.52%.

Which inhibition does the source give for `COc1ccc(C(CNC(=O)c2cccc(S(=O)(=O)Nc3ccccc3Cl)c2)N2CCOCC2)cc1` (stereo not drawn) here?
Its inhibition is 34.6% (active).

For `COc1ccc(S(=O)(=O)N(C)C[C@@H]2Oc3ccc(NS(=O)(=O)c4cn(C)cn4)cc3C(=O)N([C@@H](C)CO)C[C@@H]2C)cc1`, which inhibition is on record?
Its inhibition is 1.11%.

`Cc1cc(C)nc(N/N=C/c2c(C)oc3ccccc23)n1` was tested. Which inhibition did it give?
Its inhibition is 24.7%.

Which inhibition does the source give for `CC(C)CC1(C)NC(=O)N(CC(=O)Nc2ccc3c(c2)OCCO3)C1=O` (stereo not drawn) here?
Its inhibition is 5.05%.
